Out of some 5,500 compounds screened, about 2,000 (36%) were called active. About 18% were inconclusive and are not listed. This is one part of the list. Values without a mark were called inactive. Rule as the data show it: active = normalized growth mostly below about 0.91 (no sharp cut-off); inconclusive = no clear call, values can overlap the other calls; inactive = mostly above about 0.92.
Test: chemical genetic growth profiling, strain panel (AID 1159580);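 also: tested at 20 µM; growth read once vehicle control cultures reached saturation at 30 °C; 1 = growth at the plate median or of vehicle wells; lower values mean less growth of the strain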
Conditions: growth OD

SMILES: C=C(C)[C@H]1CC=C(C(=O)O)CC1
- normalized growth (S. cerevisiae deletion strains, locus YKL068W, hits give low values): 0.858 (active)
- normalized growth (S. cerevisiae deletion strains, locus YKL085W, strain MDH1 (second series), hits give low values): 0.84 (active)
- normalized growth (S. cerevisiae deletion strains, locus YKL085W, strain MDH1, hits give low values): 0.84 (active)
- normalized growth (S. cerevisiae deletion strains, locus YKL160W, strain elf1, hits give low values): 0.969
- normalized growth (S. cerevisiae deletion strains, locus YKL190W, strain CNB1, hits give low values): 1.01
- normalized growth (S. cerevisiae deletion strains, locus YKR001C, strain vps1, hits give low values): 0.858 (active)
- normalized growth (S. cerevisiae deletion strains, locus YKR026C, strain gcn3, hits give low values): 0.98
- normalized growth (S. cerevisiae deletion strains, locus YKR091W, strain srl3, hits give low values): 0.995
- normalized growth (S. cerevisiae deletion strains, locus YLL001W, strain dnm1, hits give low values): 0.944
- normalized growth (S. cerevisiae deletion strains, locus YLL026W, hits give low values): 0.97
- normalized growth (S. cerevisiae deletion strains, locus YLL041C, strain sdh2, hits give low values): 0.998
- normalized growth (S. cerevisiae deletion strains, locus YLR027C, strain aat2, hits give low values): 0.933
- normalized growth (S. cerevisiae deletion strains, locus YLR039C, strain RIC1, hits give low values): 0.971
- normalized growth (S. cerevisiae deletion strains, locus YLR058C, strain SHM2, hits give low values): 0.996
- normalized growth (S. cerevisiae deletion strains, locus YLR102C, strain apc9, hits give low values): 0.966
- normalized growth (S. cerevisiae deletion strains, locus YLR113W, strain HOG1, hits give low values): 0.658 (active)
- normalized growth (S. cerevisiae deletion strains, locus YLR221C, strain rsa3, hits give low values): 0.907
- normalized growth (S. cerevisiae deletion strains, locus YLR258W, strain gsy2, hits give low values): 0.982
- normalized growth (S. cerevisiae deletion strains, locus YLR262C, strain YPT6 (second series), hits give low values): 0.979
- normalized growth (S. cerevisiae deletion strains, locus YLR262C, strain YPT6, hits give low values): 0.977
- normalized growth (S. cerevisiae deletion strains, locus YLR268W, strain sec22, hits give low values): 0.948
- normalized growth (S. cerevisiae deletion strains, locus YLR320W, strain mms22, hits give low values): 0.962
- normalized growth (S. cerevisiae deletion strains, locus YLR330W, strain CHS5, hits give low values): 0.99
- normalized growth (S. cerevisiae deletion strains, locus YLR342W, strain FKS1 (second series), hits give low values): 0.852
- normalized growth (S. cerevisiae deletion strains, locus YLR342W, strain FKS1, hits give low values): 0.976
- normalized growth (S. cerevisiae deletion strains, locus YLR357W, strain rsc2, hits give low values): 0.932
- normalized growth (S. cerevisiae deletion strains, locus YLR370C, strain arc18, hits give low values): 0.989
- normalized growth (S. cerevisiae deletion strains, locus YLR371W, strain rom2, hits give low values): 0.949
- normalized growth (S. cerevisiae deletion strains, locus YLR384C, strain iki3, hits give low values): 0.986
- normalized growth (S. cerevisiae deletion strains, locus YLR418C, strain cdc73, hits give low values): 0.982
- normalized growth (S. cerevisiae deletion strains, locus YML016C, strain PPZ1, hits give low values): 1.02
- normalized growth (S. cerevisiae deletion strains, locus YML032C, strain rad52, hits give low values): 0.919
- normalized growth (S. cerevisiae deletion strains, locus YML120C, strain ndi1, hits give low values): 0.986
- normalized growth (S. cerevisiae deletion strains, locus YML124C, strain tub3, hits give low values): 0.964
- normalized growth (S. cerevisiae deletion strains, locus YMR058W, strain fet3, hits give low values): 0.96
- normalized growth (S. cerevisiae deletion strains, locus YMR078C, strain ctf18, hits give low values): 0.956
- normalized growth (S. cerevisiae deletion strains, locus YMR125W, strain sto1, hits give low values): 1.03
- normalized growth (S. cerevisiae deletion strains, locus YMR129W, hits give low values): 0.991
- normalized growth (S. cerevisiae deletion strains, locus YMR205C, strain PFK2, hits give low values): 1.02
- normalized growth (S. cerevisiae deletion strains, locus YMR223W, strain ubp8, hits give low values): 0.917
- normalized growth (S. cerevisiae deletion strains, locus YMR231W, strain pep5, hits give low values): 0.988
- normalized growth (S. cerevisiae deletion strains, locus YMR263W, strain SAP30, hits give low values): 0.952
- normalized growth (S. cerevisiae deletion strains, locus YMR307W, strain GAS1, hits give low values): 0.821
- normalized growth (S. cerevisiae deletion strains, locus YNL067W, strain RPL9B, hits give low values): 0.908
- normalized growth (S. cerevisiae deletion strains, locus YNL071W, strain lat1, hits give low values): 0.991
- normalized growth (S. cerevisiae deletion strains, locus YNL128W, strain TEP1, hits give low values): 0.996
- normalized growth (S. cerevisiae deletion strains, locus YNL153C, strain GIM3, hits give low values): 0.924
- normalized growth (S. cerevisiae deletion strains, locus YNL183C, strain NPR1, hits give low values): 0.743 (active)
- normalized growth (S. cerevisiae deletion strains, locus YNL209W, strain ssb2, hits give low values): 0.992
- normalized growth (S. cerevisiae deletion strains, locus YNL233W, strain BNI4, hits give low values): 0.955
- normalized growth (S. cerevisiae deletion strains, locus YNL248C, strain rpa49, hits give low values): 0.803 (active)
- normalized growth (S. cerevisiae deletion strains, locus YNL250W, strain rad50, hits give low values): 0.852 (active)
- normalized growth (S. cerevisiae deletion strains, locus YNL271C, strain bni1, hits give low values): 0.876 (active)
- normalized growth (S. cerevisiae deletion strains, locus YNL298W, strain CLA4, hits give low values): 0.814 (active)
- normalized growth (S. cerevisiae deletion strains, locus YNL307C, strain MCK1, hits give low values): 0.912
- normalized growth (S. cerevisiae deletion strains, locus YNL322C, strain KRE1 (second series), hits give low values): 0.912
- normalized growth (S. cerevisiae deletion strains, locus YNL322C, strain KRE1, hits give low values): 1
- normalized growth (S. cerevisiae deletion strains, locus YNR049C, strain mso1, hits give low values): 0.971
- normalized growth (S. cerevisiae deletion strains, locus YNR052C, strain pop2, hits give low values): 0.921
- normalized growth (S. cerevisiae deletion strains, locus YOL006C, strain TOP1, hits give low values): 0.97
- normalized growth (S. cerevisiae deletion strains, locus YOL012C, strain htz1): 1.09
- normalized growth (S. cerevisiae deletion strains, locus YOL147C, strain pex11, hits give low values): 0.976
- normalized growth (S. cerevisiae deletion strains, locus YOR001W, strain rrp6, hits give low values): 0.894
- normalized growth (S. cerevisiae deletion strains, locus YOR061W, strain CKA2, hits give low values): 0.971
- normalized growth (S. cerevisiae deletion strains, locus YOR069W, strain VPS5, hits give low values): 1
- normalized growth (S. cerevisiae deletion strains, locus YOR070C, strain gyp1, hits give low values): 0.963
- normalized growth (S. cerevisiae deletion strains, locus YOR080W, strain dia2, hits give low values): 0.971
- normalized growth (S. cerevisiae deletion strains, locus YOR083W, strain WHI5, hits give low values): 0.934
- normalized growth (S. cerevisiae deletion strains, locus YOR106W, strain vam3, hits give low values): 0.967
- normalized growth (S. cerevisiae deletion strains, locus YOR136W, strain idh2, hits give low values): 0.966
- normalized growth (S. cerevisiae deletion strains, locus YOR144C, strain elg1, hits give low values): 0.946
- normalized growth (S. cerevisiae deletion strains, locus YOR184W, strain ser1, hits give low values): 0.862 (active)
- normalized growth (S. cerevisiae deletion strains, locus YOR231W, strain MKK1, hits give low values): 0.761 (active)
- normalized growth (S. cerevisiae deletion strains, locus YOR265W, strain rbl2, hits give low values): 1.01
- normalized growth (S. cerevisiae deletion strains, locus YOR270C, strain vph1, hits give low values): 0.959
- normalized growth (S. cerevisiae deletion strains, locus YOR290C, strain snf2, hits give low values): 0.95
- normalized growth (S. cerevisiae deletion strains, locus YOR316C, strain cot1, hits give low values): 0.978
- normalized growth (S. cerevisiae deletion strains, locus YPL051W, strain arl3, hits give low values): 0.964
- normalized growth (S. cerevisiae deletion strains, locus YPL078C, strain atp4, hits give low values): 0.959
- normalized growth (S. cerevisiae deletion strains, locus YPL106C, strain sse1, hits give low values): 0.967
- normalized growth (S. cerevisiae deletion strains, locus YPL240C, strain hsp82, hits give low values): 0.989
- normalized growth (S. cerevisiae deletion strains, locus YPL241C, strain CIN2, hits give low values): 1.01
- normalized growth (S. cerevisiae deletion strains, locus YPL256C, strain CLN2, hits give low values): 0.71 (active)
- normalized growth (S. cerevisiae deletion strains, locus YPR119W, strain clb2, hits give low values): 0.981
- normalized growth (S. cerevisiae deletion strains, locus YPR141C, strain kar3, hits give low values): 0.751 (active)
- normalized growth (S. cerevisiae deletion strains, locus YPR163C, strain tif3, hits give low values): 0.911 (active)
- normalized growth (S. cerevisiae deletion strains, locus YPR167C, strain met16, hits give low values): 0.929
- normalized growth (S. cerevisiae deletion strains, strain wtn01, hits give low values): 0.904
- normalized growth (S. cerevisiae strains, strain wild type, hits give low values): 0.999

Reference: PubChem BioAssay AID1159580 (chemical genetic matrix, 2015)
